Assay [1] is described as follows: qHTS assay to identify small molecule agonists of the hypoxia (HIF-1) signaling pathway - cell viability counter screen (AID 1224844; calls by dose curve; note: nearly all actives have a fitted effect of over 50% in size). The procedure, abridged: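 HRE-bla ME-180 cells in medium with 0.5% dialyzed FBS were preincubated 5 hrs at 37C, exposed to compounds for 17 hrs, then viability was read as CellTiter-Glo luminescence after 30 min at room temperature, in the reporter wells.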
Background: qHTS replaces the single test concentration by a dilution series.

Assay [2] can be described thus: qHTS assay to identify small molecule agonists of the hypoxia (HIF-1) signaling pathway (AID 1224846; active = well fitted activation curve with a large enough effect in the signal ratio in the repeat runs, not every such curve was filed as active; the % refers to the signal ratio). The procedure, abridged: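 HRE-bla ME-180 cells (beta-lactamase reporter under hypoxia response element) were plated at 2,000 cells/well in medium with 0.5% dialyzed FBS, rested 5 hrs, then given compounds in DMSO for 17 hrs at 37C, 5% CO2. Reporter induction was read with CCF4-AM FRET substrate.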

Assay [3] in a line: qHTS assay to identify small molecule agonists of H2AX - cell viability counter screen (AID 1224847; calls by dose curve; note: top concentration of the series differs between compounds; nearly all actives have a fitted effect of over 30% in size). The procedure, abridged: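 Cytotoxicity counter screen in wild-type CHO-K1 cells: a 3 hr compound treatment at 37C across 15 concentrations, followed by CellTiter-Glo luminescence to gauge viable cells.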
A short description of assay [4]: qHTS RealTime-Glo MT Cell Viability Assay in HepG2 cells - 24 hour (AID 1224867). Note: nearly all actives have a fitted effect of over 50% in size. The procedure, abridged: (§1)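 HepG2 suspension premixed with RealTime-Glo reagents is plated at 600 cells per well and left 5 h at 37 C/5% CO2. Compounds in DMSO then go in, and bioluminescence reflecting viable cell number is recorded over 40 h.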
The nature of assay [5]: qHTS RealTime-Glo MT Cell Viability Assay in HEK293 cells - 32 hour (AID 1224868). Note: nearly all actives have a fitted effect of over 50% in size. Note: potency is the fitted concentration of half-maximal effect. The procedure, abridged: (§2)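 Reads taken at 0, 8, 16, 24, 32 and 40 h from the same wells. HEK293 cells (600/well) carried RealTime-Glo reagents from seeding, with compound added after a 5 h settle at 37 C.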
Assay [6] in a line: A CellTox Green Cytotoxicity Assay to monitor cytotoxicity in HEK293 cells - 0 hour (AID 1224869). Note: nearly all actives have a fitted effect of over 50% in size. The procedure, abridged: (§3)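 HEK293 cells premixed with CellTox Green dye were seeded at 600 cells/well and left 5 h at 37 C/5% CO2 before pin transfer of 23 nL compound in DMSO. Fluorescence from dye bound to dead-cell DNA was read during 40 h treatment.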
Assay [7] can be described thus: qHTS RealTime-Glo MT Cell Viability Assay in HepG2 cells - 40 hour (AID 1224870). Note: nearly all actives have a fitted effect of over 50% in size. The procedure, abridged:
(§4)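 HepG2 cells (600/well) mixed with RealTime-Glo MT reagent, settled 5 h at 37 C/5% CO2 before compound addition. Nonlytic NanoLuc luminescence from viable-cell prosubstrate reduction read repeatedly during 40 h treatment at 37 C.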

Assay [8] in a line: A CellTox Green Cytotoxicity Assay to monitor cytotoxicity in HEK293 cells - 40 hour (AID 1224871). Note: nearly all actives have a fitted effect of over 45% in size. The procedure, abridged:
as §3

Assay [9] in a line: qHTS RealTime-Glo MT Cell Viability Assay in HEK293 cells - 16 hour (AID 1224872). The procedure, abridged: as §2
The nature of assay [10]: qHTS RealTime-Glo MT Cell Viability Assay in HEK293 cells - 40 hour (AID 1224874). Note: nearly all actives have a fitted effect of over 50% in size. Note: potency is the fitted concentration of half-maximal effect. The note with it: RealTime-Glo luminescence; max response: active compounds read low. The procedure, abridged:
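HEK293 cells mixed with RealTime-Glo reagents (NanoLuc plus cell-permeant prosubstrate) at 600 cells/well, preincubated 5 h at 37 C/5% CO2, then given 23 nL compound in DMSO. Nonlytic luminescence from viable cells was read at 0, 8, 16, 24, 32 and 40 h.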

The nature of assay [11]: A CellTox Green Cytotoxicity Assay to monitor cytotoxicity in HEK293 cells - 24 hour (AID 1224875). Note: nearly all actives have a fitted effect of over 45% in size. The procedure, abridged:
as §3

Assay [12] can be described thus: A CellTox Green Cytotoxicity Assay to monitor cytotoxicity in HepG2 cells - 16 hour (AID 1224876). Note: nearly all actives have a fitted effect of over 45% in size. The procedure, abridged: (§5)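 HepG2 cells were seeded together with the CellTox Green dye at 600 cells/well, left 5 h at 37 C/5% CO2, then given compounds in DMSO. Fluorescence from dye bound to dead-cell DNA was read repeatedly over 40 h of treatment at 37 C.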
Assay [13] in a line: qHTS RealTime-Glo MT Cell Viability Assay in HepG2 cells - 32 hour (AID 1224877). Note: nearly all actives have a fitted effect of over 55% in size. The procedure, abridged: as §1
Assay [14] can be described thus: A CellTox Green Cytotoxicity Assay to monitor cytotoxicity in HepG2 cells - 24 hour (AID 1224878). Note: nearly all actives have a fitted effect of over 45% in size. The procedure, abridged:
as §5

Assay [15] is described as follows: A CellTox Green Cytotoxicity Assay to monitor cytotoxicity in HepG2 cells - 40 hour (AID 1224879). Note: nearly all actives have a fitted effect of over 40% in size. The procedure, abridged: as §5
Assay [16] can be described thus: qHTS assay to identify small molecule agonists of H2AX (AID 1224845; active = well fitted activation curve with a large enough effect in the signal ratio in the repeat runs, not every such curve was filed as active; the % refers to the signal ratio). The procedure, abridged: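 Wild-type CHO-K1 cells, plated overnight, exposed 3hr at 37C to 15 concentrations (0.76% DMSO final). Lysed, then HTRF anti-pH2AX (S139) cryptate and anti-H2AX-d2 antibodies, 24 hr room temperature; 665/620 nm emission read.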
A short description of assay [17]: qHTS assay to identify small molecule antagonists of the estrogen related receptor (ERR) signaling pathway from Tox21 library (AID 1224848). Note: nearly all actives have a fitted effect of over 50% in size. Note: potency is the fitted concentration of half-maximal effect. The procedure, abridged: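 Luminescent reporter read-out (ONE-Glo) from NTP's ERR cell line after 18 h treatment at 37 C with DMSO-dissolved Tox21 compounds; cells pre-plated 6 h beforehand at 2,000 per well.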
Assay [18] in a line: qHTS assay to identify small molecule agonists of the estrogen related receptor (ERR) signaling pathway from Tox21 library (AID 1224849; calls by dose curve; note: nearly all actives have a fitted effect of over 15% in size). The settings on record: ERR reporter cell line, ONE-Glo luciferase, 18 h; at 92.4 µM (top of the series) unless noted. The procedure, abridged:
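ERR reporter cell line (NTP) seeded, rested 6 h at 37 C/5% CO2, then pinned with Tox21 compounds in DMSO. After 18 h at 37 C, ONE-Glo luciferase luminescence was read following 30 min at room temperature.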

A short description of assay [19]: qHTS RealTime-Glo MT Cell Viability Assay in HepG2 cells - 8 hour (AID 1224873). Note: nearly all actives have a fitted effect of over 55% in size. The procedure, abridged:
as §4

The structures appear in SMILES notation. Values without a mark were called inactive. Records with an inconclusive call do not appear. Activity calls are given as the source filed them. Unless noted, calls come from the whole dose curve; as a rule, active = well fitted curve in the direction sought with a large enough effect in the repeat runs; inconclusive = weak or mixed curves; inactive = no such curve, though single readings can be large; an effect the other way counts as inactive or inconclusive.

The text below walks through data of PubChem BioAssay (Tox21).
% is set by controls: 0 for no effect and ±100 for the full control effect.

`O=C(CBr)c1ccccc1`: the Potency entry in [1], in assay [3], in assay [4], in assay [5], in assay [6] and in assay [7] was “inactive” throughout. Further, the Potency entry in assay [8], in assay [9], in assay [11], in [12], in assay [13] and in assay [14] was “inactive” each time. In addition, the Potency result in assay [15] was “inactive”. Also, the call in assay [2] was inactive. The max response in assay [10] is 3.94%.

Consider `CCOc1ccc(C(C)(C)COCc2cccc(Oc3ccccc3)c2)cc1`, for which the Potency entry in assay [1], in assay [16], in [3], in assay [5], in [6] and in [7] was “inactive” throughout. Besides, the Potency entry in assay [8], in assay [9], in assay [11], in assay [13], in assay [14] and in [15] was “inactive” each time. Besides, the call in assay [2] was inactive. In addition, the max response in assay [10] is 11.2%.

Turning to `CC(Cl)C(C)Cl` (configuration not stated), the Potency entry in assay [1], in [3], in assay [17], in [5], in assay [6] and in assay [7] was “inactive” in each case. For the same molecule, the Potency entry in assay [8], in assay [9], in [11], in assay [13], in assay [14] and in [15] was “inactive” each time. The outcome in [2] was inactive. Besides, in assay [18], the activity change, positive = activation is 0.315%. In addition, the max response in [10] was 1.04%.

Turning to `O=C(NC(=O)c1c(F)cccc1F)Nc1cc(Cl)c(Oc2ncc(C(F)(F)F)cc2Cl)c(Cl)c1`, the Potency entry in assay [1], in assay [16], in assay [3], in assay [6], in assay [7] and in [8] was “inactive” in each case. The Potency result in assay [19], in [11], in assay [12], in assay [13], in assay [14] and in assay [15] was “inactive” in each case. Also, in assay [2], the call was inactive.

As to `CCO[C@H]1O[C@@H]2OC3(C)CC[C@H]4[C@H](C)CC[C@@H]([C@H]1C)[C@@]24OO3`, the Potency entry in assay [1], in assay [3], in assay [5], in [6], in assay [7] and in [8] was “inactive” throughout. In addition, the Potency result in [19], in assay [11], in assay [13], in assay [14] and in [15] was “inactive” in each case. In addition, in assay [2], the result was inactive. Further, in assay [17], the Potency is 0.531 µM (active). The activity change, positive = activation in assay [18] is -53.8% [at 42.5 µM]. The max response in assay [10] is -21.5%.

In the case of `C=CCOC(C)=O`, the Potency entry in [1], in assay [3], in [4], in assay [5], in [6] and in [7] was “inactive” throughout. Further, the Potency entry in assay [8], in [19], in assay [11], in assay [13], in assay [14] and in assay [15] was “inactive” in each case. Further, in [2], the molecule was called inactive. Besides, the max response in assay [10] was -6.55%.

On to `CCOP(=O)(OCC)O/C(=C/Cl)c1ccc(Cl)cc1Cl`, for which the Potency result in assay [1], in assay [16], in assay [4], in assay [6], in [7] and in [8] was “inactive” throughout. The Potency entry in assay [19], in assay [11], in assay [13], in assay [14] and in [15] was “inactive” throughout. In [2], the call was inactive. Besides, the figures for the Potency in assay [17], in assay [5] and in assay [10] were 6.86 µM (active), 21.9 µM (active) and 19.5 µM (active), respectively. In assay [18], the activity change, positive = activation was -61.6%.

On to `BrCCCCBr`, for which the Potency result in assay [1], in [16], in assay [3], in assay [5], in assay [6] and in [7] was “inactive” each time. Besides, the Potency entry in assay [8], in assay [9], in [11], in assay [12], in assay [13] and in [14] was “inactive” each time. Besides, the Potency entry in [15] was “inactive”. In assay [2], the result was inactive. Moreover, in assay [10], the max response was 17.9%.
